Among all 380,000 compounds or so, about 1,300 (0.34%) were called active. The sample as a whole holds a higher share of actives than the screen did. Values without a mark were called inactive.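 Rule for the calls: active = drop in luminescence signal, shown as inhibition above about 50% in the replicate tests (limit read from the data, passing the limit was not always enough); inconclusive = probably only some replicates passing the limit; inactive = the rest.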

The test system of the assay is Drosophila bursicon receptor LGR2 (rickets). The assay can be described thus: LGR2 cAMP reporter signal reduction – cell-based, HEK293, CRE-luciferase reporter, bursicon stimulation, primary screen (AID 720647).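 Note: agonist challenge used bursicon conditioned medium at about half maximal strength.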 The following applies: bursicon-stimulated, 4 h, at 9.99 µM, hits give high values. In general terms: Reporter assays use an easily measured gene product as a stand-in for the process of interest.
On to `COc1cncc(-c2cnc3sc(NCCc4ccccn4)nn23)c1`, for which the inhibition is 20.8%. With `CCCNC(=O)N1[C@H](C#N)[C@@H](c2ccccc2C2=CCCCC2)[C@@H]1CO` the figure was 8.2%; with `COc1ccc(-c2nc(-c3ccccc3)no2)c(OC)c1`, 91.2% (active); with `O=C1COc2ccc(C(=O)COC(=O)c3ccccc3Cl)cc2N1`, -31.2%. The same measure for `CCOC(=O)C(=Cc1ccccc1)C(=O)c1ccccc1`: 90.8% (active). With `CN(C)CCNC(=O)c1ccc(Cl)c2cc3ccccc3nc12` the figure was 86.6% (active); with `Cc1noc(C)c1NC(=O)Nc1ccc2c(c1)CC(=O)N([C@H](C)CO)C[C@@H](C)[C@@H](CN(C)S(=O)(=O)c1ccc(Cl)cc1)O2`, 4.84%; with `COCCNC(=O)C[C@H]1CC[C@H]2[C@H](COc3ccc(NC(=O)C4CCOCC4)cc3C(=O)N2C)O1`, -14%. `Cc1ccc2oc(=O)c3cnn(CC(=O)N(Cc4ccco4)C4CCCCC4)c3c2c1`: the inhibition was 64.3% (active). Regarding `COc1cccc(-c2ccc3c(c2)O[C@H](CN(C)C(=O)C2CCOCC2)[C@H](C)CN([C@H](C)CO)S3(=O)=O)c1`, the inhibition is -17.4%. For the compound `COC(=O)Nc1ncc(CN2C(=O)c3ccccc3C2=O)s1`, the inhibition is -22.5%. For the compound `NCCCCCC(=O)N/N=C/c1ccc2nccnc2c1`, the inhibition is -0.608%. With `COc1cccc(/C=C/c2ccc3ccccc3n2)c1OC(C)=O`, the inhibition was 84.6% (active). With `C[C@H]1CN([C@@H](C)CO)C(=O)c2cc(-c3ccncc3)cnc2O[C@H]1CN(C)C(=O)c1cccc(F)c1` the figure was -3.95%; with `CS(=O)(=O)N1[C@H](C#N)[C@H](c2ccc(C#CC3CCCC3)cc2)[C@H]1CO`, -37.6%; with `CCOC(=O)C(=O)C1C(=O)Nc2ccccc21` (configuration not stated), -14.6%.

On to `N#C[C@@H]1N[C@H](CO)[C@@H]1c1ccc(/C=C/c2ccccc2)cc1`, for which the inhibition was -52.3%.

As to `O=C1CN(Cc2ccccc2)C[C@H]2[C@H](c3ccc(-c4ccccc4)cc3)[C@@H](CO)N12`, the inhibition was -6.09%. For the compound `CCOC(=O)C1=C(c2ccccc2)NC(=O)NC1c1cc(OC)c(OC)cc1OC` (configuration not stated), the inhibition was 8.83%.

Take `C[C@@H]1CN([C@H](C)CO)C(=O)CCCn2cc(nn2)CO[C@@H]1CN(C)Cc1ccc2cccnc2c1`: the inhibition was -3.97%. The same measure for `COc1cccc2c1C(=O)c1c(O)c3c(c(O)c1C2=O)CC(O)(C(C)=NNC(=O)c1ccc(Cl)c(Cl)c1)CC3OC1CC(N)C(O)C(C)O1` (configuration not stated): 96.4% (active).

On to `C[C@@H]1CN([C@@H](C)CO)C(=O)c2cc(-c3ccc(F)cc3)cnc2O[C@H]1CN(C)C(=O)c1ccncc1`, for which the inhibition is 1.63%. For `Cc1ccc(S(=O)(=O)N(C)C[C@@H]2Oc3ncc(-c4cc5ccccc5o4)cc3C(=O)N([C@H](C)CO)C[C@@H]2C)cc1`, the inhibition is 4.4%. The same measure for `COc1cc(Cl)c(C)cc1NC(=O)COC(=O)c1cc(SC)ccc1Cl`: 7.1%; for `CSc1ncnc2c1ncn2CC(=O)C1CCC2C3CCC4=CC(=O)CCC4(C)C3CCC12C` (configuration not stated): 89.8% (active); for `CCc1nc2cccnc2n1-c1ccc(C(=O)O)cc1`: -11.5%. On to `O=C(C[C@H]1C=C[C@@H](NC(=O)C2CCOCC2)[C@@H](CO)O1)NCC1CCCCC1`, for which the inhibition is 25%. Regarding `O=C(Nc1cccc(F)c1)N1CC(=O)N2[C@H](CO)[C@H](c3ccc(C#CC4CC4)cc3)[C@@H]2C1`, the inhibition is 8.66%. As for `C[C@@H]1CN([C@@H](C)CO)S(=O)(=O)c2ccc(-c3ccc(C#N)cc3)cc2O[C@H]1CN(C)Cc1ccccn1`, the inhibition is 12.2%. The same measure for `C[C@@H]1CCCCO[C@H](CN(C)S(=O)(=O)c2cn(C)cn2)[C@H](C)CN([C@H](C)CO)C(=O)c2cc(N(C)C)ccc2O1`: 10.5%.

Consider `Cc1noc(C)c1NC(=O)Nc1ccc2c(c1)C(=O)N([C@@H](C)CO)C[C@@H](C)[C@H](CN(C)Cc1ccc(C(F)(F)F)cc1)O2`, for which the inhibition was -7.29%. Turning to `Cc1ccc(-c2cn3cc(C)ccc3n2)cc1`, the inhibition is 102% (active). `CCOC(=O)/C=C/c1ccccc1O`: the inhibition is -29.5%.

In the case of `CC(C)CC#Cc1cnc2c(c1)C(=O)N([C@H](C)CO)C[C@H](C)[C@@H](CN(C)Cc1ccccc1C(=O)O)O2`, the inhibition is 9.07%. For `CCc1sc(N2[C@@H](C#N)[C@@H](c3ccccc3-c3ccccc3)[C@@H]2CO)nc1C`, the inhibition is 0.259%.

As for `Clc1ccc(-c2cc(C3CCNCC3)[nH]n2)c(Cl)c1`, the inhibition is 2.21%. The same measure for `COCCCN(C(=O)Cn1ncc2c(=O)oc3ccc(C)cc3c21)C(C)c1ccncc1` (configuration not stated): 0.725%; for `Cc1cc(=O)cc(C)n1-c1ccc(Cl)c(Cl)c1`: 5.96%.

Regarding `C[C@H](CO)N1C[C@H](C)[C@H](CN(C)Cc2ccccc2)OCCCC[C@H](C)Oc2ccc(NC(=O)Cc3ccccc3)cc2C1=O`, the inhibition is 24%. In the case of `COc1ccc2c3c(n(C)c2c1)[C@@H](CO)N(C(=O)Nc1ccc(F)cc1)CC31CN(C(=O)NC(C)C)C1`, the inhibition was -1.12%. The same measure for `CCNC(=O)C[C@@H]1CC[C@H]2[C@@H](COC[C@@H](O)CN2C(=O)c2cc(Cl)cc(Cl)c2)O1`: 11.4%.

Turning to `Cc1cc(C(=O)CSc2nc(N)cc(=O)[nH]2)c(C)n1-c1cccc(F)c1`, the inhibition is 1.57%.

On to `COc1cc(SC)ccc1C(=O)Nc1nc(C)cs1`, for which the inhibition was 102% (active). With `CCOc1ccc(NC(=O)C(C)N2C(=O)c3ccccc3C2=O)cc1` (configuration not stated) the figure was -1.28%; with `O=C(C[C@H]1C[C@@H]2c3cc(NC(=O)CC4CC4)ccc3O[C@@H]2[C@H](CO)O1)NCc1cccnc1`, 2.45%. For `Cn1cnc(C(F)(F)F)c1-c1ccc([N+](=O)[O-])cc1`, the inhibition is -7.43%. For `O=C(C[C@@H]1CC[C@H](NC(=O)C2CCOCC2)[C@@H](CO)O1)Nc1ccccc1`, the inhibition was -3.27%. The same measure for `CO[C@@H]1CN(C)C(=O)c2cc(NS(C)(=O)=O)ccc2OC[C@@H](C)N(C(=O)C2CCC2)C[C@@H]1C`: -11.1%; for `O=C(Cc1cccnc1)N1CC(=O)N2[C@H](CO)[C@H](c3ccc(C#CC4CCCC4)cc3)[C@@H]2C1`: -25.4%; for `CCOc1ccc(N/C=C/C(=O)c2ccccc2)cc1`: 70.1% (active).

On to `Cc1ccc(-c2cnc3c(c2)C(=O)N([C@H](C)CO)C[C@H](C)[C@@H](CN(C)S(C)(=O)=O)O3)cc1`, for which the inhibition was 14.4%.

Regarding `Cc1ccc(N2CCN(c3ccc([N+](=O)[O-])cn3)CC2)c(C)c1`, the inhibition was 4.63%. With `COc1ccc(S(=O)(=O)N(C)C[C@@H]2Oc3c(NS(=O)(=O)c4ccccc4)cccc3C(=O)N([C@@H](C)CO)C[C@@H]2C)cc1` the figure was -7.82%; with `Cc1ccc(C(=O)O/N=C(\N)c2ccccn2)cc1Cl`, 88.8% (active). In the case of `O=C(NCc1ccco1)/C(=C\c1cccc([N+](=O)[O-])c1)NC(=O)c1ccco1`, the inhibition is 21.6%.

In the case of `O=C(NC1=CC(=O)c2ccccc2C1=O)c1ccccc1`, the inhibition is 61.4% (active). As to `Cc1noc(C)c1NC(=O)Nc1ccc2c(c1)C(=O)N([C@@H](C)CO)C[C@@H](C)[C@H](CN(C)C(=O)NC(C)C)O2`, the inhibition was 9.15%.

With `Cc1cc(C)nc(NS(=O)(=O)c2ccc(N/C=C\C(=O)c3cccs3)cc2)n1`, the inhibition was 0.601%. Regarding `C[C@@H]1CN([C@@H](C)CO)C(=O)c2cc(C3=CCCC3)cnc2O[C@H]1CN(C)C(=O)c1ccccn1`, the inhibition was -11.6%.

As for `COc1ccc(-c2ccccc2[C@H]2[C@@H](CO)N(C(=O)C3CCC3)[C@H]2C#N)cc1`, the inhibition was 3.46%. With `COCC(=O)N1[C@H](CNC(=O)c2ccccn2)[C@H](c2ccccc2)[C@@H]1CO`, the inhibition was 0.589%. The same measure for `CC(=O)Nc1cccc(C(=O)OCC(=O)c2ccc3c(c2)OCO3)c1`: 63.3% (active); for `N#C[C@@H]1[C@@H](c2ccc(C3=CCCCC3)cc2)[C@@H](CO)N1C(=O)c1cccc(F)c1`: 7.91%; for `CC(C)C(=O)NC(NC(=S)NC1CCS(=O)(=O)C1)C(Cl)(Cl)Cl` (configuration not stated): -0.282%. Turning to `Clc1ccc(-c2cc(-c3ccccn3)on2)c(Cl)c1`, the inhibition was 80% (active). As for `Cc1cc(C(=O)COC(=O)C2CC2)c(C)n1-c1ccc(F)cc1`, the inhibition was 81.6% (active). The same measure for `C[C@@H]1CN([C@H](C)CO)C(=O)Cc2cc(NS(C)(=O)=O)ccc2O[C@@H]1CN(C)C(=O)Nc1ccc2c(c1)OCO2`: -12.8%; for `N#CCCN(C(=O)COC(=O)c1ccc2c(c1)OCCO2)c1ccccc1`: 4.75%; for `COc1ccc(-c2ccc(C3[C@@H]4CN(S(=O)(=O)c5cn(C)cn5)C[C@H]3N4)cc2)cc1` (some centres not stated): -3.69%. With `CCOc1cc(C(=O)OCC(=O)Nc2cccc(C)c2)ccc1OCC(=O)N1CCOCC1` the figure was 16.2%; with `C(=N\Nc1ccc2ccccc2n1)/c1ccc2c(c1)OCO2`, 80.4% (active). With `N#C[C@@H]1[C@@H](c2ccc(C#Cc3cccc(F)c3)cc2)[C@@H](CO)N1C(=O)C1CCC1` the figure was -19.3%; with `Cc1noc(C)c1NC(=O)N(C)C[C@H]1Oc2ccc(NS(=O)(=O)c3ccc(F)cc3)cc2C(=O)N([C@@H](C)CO)C[C@H]1C`, -0.097%.

As for `C[C@H]1CN([C@@H](C)CO)C(=O)c2cc(C3=CCCCC3)cnc2O[C@@H]1CN(C)C(=O)c1ccc(F)cc1`, the inhibition was 2.17%.

Regarding `O=C1c2ccccc2C(Nc2ccc3c(c2)OCCO3)N1Cc1ccco1` (configuration not stated), the inhibition was 0.038%. With `O=C(O)c1cccc(NC(=S)N/N=C/c2c[nH]c3ccccc23)c1` the figure was 75.5% (active); with `C[C@H]1CN([C@@H](C)CO)C(=O)CCCn2nncc2CO[C@@H]1CN(C)S(=O)(=O)c1ccccc1C#N`, -2.41%; with `N#C[C@@H]1[C@H](c2ccc(C#Cc3ccccc3F)cc2)[C@H](CO)N1C(=O)C1CCCCC1`, 74.8% (active). For `N#C[C@@H]1[C@H](c2ccc(C#CC3CCCCC3)cc2)[C@@H](CO)N1S(=O)(=O)c1ccccc1`, the inhibition is 61.9% (active). With `CCCC(=O)N1CCC2(CC1)CN(C(=O)C1CCCCC1)[C@@H](CO)c1[nH]c3cc(OC)ccc3c12` the figure was -2.6%. Consider `COc1ccc2c3c([nH]c2c1)[C@H](CO)N(Cc1cccc(F)c1)CC31CCN(CC2CC2)CC1`, for which the inhibition was 16%. With `COc1ccc2c3c([nH]c2c1)[C@@H](CO)N(C)CC31CCN(S(=O)(=O)c2ccc(C)cc2)CC1` the figure was 0.296%.

What is called inhibition is the relative decrease from the control value, in per cent.

For the origin of these results see PubChem BioAssay AID720647 (Broad Institute, 2013).
